Assay results from PubChem BioAssay (NCI).
About 79,000 compounds went through this panel and 15% of them were active in at least one assay; those are over-represented in the sample as a whole. Active and inactive are the calls of the source. No stated cut-off is given here; in the data, active means growth inhibition above about 70%; inactive means the rest.

Columns and labels:
[1] = NCI Yeast Anticancer Drug Screen. Data for the rad52 strain (AID 147);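 further: 0% = growth of vehicle-treated control cultures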; settings: S. cerevisiae rad52 mutant growth inhibition, hits give high values
Procedure, shortened: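 Measured: yeast growth inhibition. System: strain with a defined DNA damage repair alteration. Reference: vehicle-treated control cultures.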

[2] = NCI Yeast Anticancer Drug Screen. Data for the wt1 strain (AID 149);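 further: 0% = growth of vehicle-treated wt1 cultures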; settings: S. cerevisiae wt1 strain (SPY 50644) growth inhibition, hits give high values
Procedure, shortened: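 Using yeast strain wt1, compound-induced growth inhibition was determined against vehicle-treated cultures.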

[3] = NCI Yeast Anticancer Drug Screen. Data for the rad50EPP+ strain (AID 151);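 further: 0% = growth of vehicle-treated control cultures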; settings: S. cerevisiae rad50 mutant strain, hits give high values
Procedure, shortened: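 One strain with a rad50 alteration (rad50EPP+) was compound-treated, its growth then compared to that of vehicle controls.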

[4] = NCI Yeast Anticancer Drug Screen. Data for the mgt1 strain (AID 153); settings: S. cerevisiae mgt1 mutant growth inhibition, hits give high values
Procedure, shortened: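 After exposure of the mgt1 yeast mutant to compound, growth was measured and reported as inhibition compared with vehicle controls.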

[5] = NCI Yeast Anticancer Drug Screen. Data for the rad50 strain (AID 155);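 further: 0% = growth of vehicle-only cultures of the same strain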; settings: S. cerevisiae rad50 strain growth inhibition, hits give high values
Procedure, shortened: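 Relative growth inhibition (compound vs vehicle) was measured in yeast with a defined repair-gene alteration.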

[6] = NCI Yeast Anticancer Drug Screen. Data for the mec2-1 strain (AID 157); settings: S. cerevisiae mec2-1 strain, hits give high values
Procedure, shortened: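 Test agents were screened against the mec2-1 yeast strain, with defined DNA repair or cell cycle alteration. Growth was scored as inhibition against vehicle-only controls.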

[7] = NCI Yeast Anticancer Drug Screen. Data for the rad14 strain (AID 159);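 further: 0% = growth of vehicle-treated control cultures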; settings: S. cerevisiae rad14 strain growth inhibition, hits give high values
Procedure, shortened: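 Screen for anticancer potential: a yeast strain altered in DNA damage repair is grown with compound, and reduced growth is quantified against vehicle controls.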

[8] = NCI Yeast Anticancer Drug Screen. Data for the sgs1 mgt1 strain (AID 161);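 further: 0% = growth of cultures given vehicle only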; settings: S. cerevisiae sgs1 mgt1 strain, hits give high values
Procedure, shortened: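 Genetically altered yeast, compound exposure, growth inhibition relative to vehicle.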

[9] = NCI Yeast Anticancer Drug Screen. Data for the CLN2oe strain (AID 163);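 further: 0% = growth of vehicle-only control cultures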; settings: S. cerevisiae CLN2oe strain, hits give high values
Procedure, shortened: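 Here, growth inhibition in a cell-cycle-altered yeast strain after compound exposure was quantified against vehicle control growth.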

[10] = NCI Yeast Anticancer Drug Screen. Data for the cln2 rad14 strain (AID 165);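 further: 0% = growth equal to vehicle treated cultures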; settings: S. cerevisiae cln2 rad14 strain, hits give high values
Procedure, shortened: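 Growth of compound-exposed yeast (cln2 rad14 genotype) measured and expressed as inhibition relative to vehicle.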

[11] = NCI Yeast Anticancer Drug Screen. Data for the bub3 strain (AID 167); settings: S. cerevisiae bub3 mutant strain, hits give high values
Procedure, shortened: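 Screening used yeast with an engineered genetic alteration affecting cell cycle control. Compound-exposed cultures were compared with vehicle cultures, and reduced growth was taken as inhibition.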

[12] = NCI Yeast Anticancer Drug Screen. Data for the wt2 strain (AID 169);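 further: 0% = growth of vehicle-treated yeast cultures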; settings: S. cerevisiae wt2 strain growth inhibition, hits give high values
Procedure, shortened: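 Genetically defined yeast strains from a DNA-repair/cell-cycle panel were used. Compound-exposed yeast growth was measured, and the inhibition was calculated relative to vehicle treatment.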

[13] = NCI Yeast Anticancer Drug Screen. Data for the mlh1 strain (AID 171);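 further: 0% = growth of vehicle-treated control cultures of the same strain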; settings: S. cerevisiae mlh1 strain growth inhibition, hits give high values
Procedure, shortened: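 Here the genetically defined yeast mutant is grown with each compound, and the extent to which its growth falls below that of vehicle-exposed cells is reported.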

[14] = NCI Yeast Anticancer Drug Screen. Data for the sgs1 strain (AID 173);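 further: 0% = growth of vehicle-only control cultures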; settings: S. cerevisiae sgs1 mutant, hits give high values
Procedure, shortened: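 Relative growth inhibition, referenced to vehicle, was determined in a yeast strain with a defined alteration affecting DNA damage repair or cell cycle control after compound exposure.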

[15] = NCI Yeast Anticancer Drug Screen. Data for the mlh1 rad18 strain (AID 175); settings: S. cerevisiae mlh1 rad18 strain growth inhibition, hits give high values
Procedure, shortened: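 In this whole-cell yeast screen, a strain with altered DNA damage repair is challenged with compound, and its growth is measured against matched vehicle-treated controls.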

[16] = NCI Yeast Anticancer Drug Screen. Data for the rad18 strain (AID 177); settings: S. cerevisiae rad18 mutant growth inhibition, hits give high values
Procedure, shortened: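 Screen uses a yeast strain with a defined lesion in DNA damage repair; compound effect is read as loss of growth compared to untreated vehicle cultures.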

[17] = at 5.0 µM (retest, dose inferred, filed as 0.5)
[18] = at 50.0 µM (retest, dose inferred, filed as 5.0)

Measured: growth inhibition

COC(=O)C(Cc1c[nH]c2ccccc12)N1CN(C)c2ccccc2C1=O (stereo not drawn)
inactive: [1]; at 1.2 µM 7% | [1]; at 3.7 µM 2% | [1]; at 11.0 µM 0% | [1]; at 33.0 µM 3% | [2]; at 1.2 µM 7% | [2]; at 3.7 µM -3% | [2]; at 11.0 µM -4% | [2]; at 33.0 µM -4% | [2]; at 100.0 µM 60% | [3]; at 1.2 µM 9% | [3]; at 3.7 µM 0% | [3]; at 11.0 µM -3% | [3]; at 33.0 µM 1% | [3]; at 100.0 µM 16% | [4]; at 1.2 µM 49% | [4]; at 3.7 µM -1% | [4]; at 11.0 µM -1% | [4]; at 33.0 µM 5% | [5]; at 1.2 µM 7% | [5]; at 3.7 µM 2% | [5]; [17] 11% | [5]; at 11.0 µM 6% | [5]; at 33.0 µM 2% | [5]; [18] 37% | [5]; at 50.0 µM 57.9% | [6]; at 1.2 µM 5% | [6]; at 3.7 µM -1% | [6]; [17] -17% | [6]; at 11.0 µM -2% | [6]; at 33.0 µM 5% | [6]; [18] 11% | [6]; at 50.0 µM 50.5% | [7]; at 1.2 µM 6% | [7]; at 3.7 µM -9% | [7]; at 11.0 µM -5% | [7]; at 33.0 µM -13% | [8]; [17] -2% | [8]; [18] 60% | [9]; at 1.2 µM 4% | [9]; at 3.7 µM 1% | [9]; at 11.0 µM 3% | [9]; at 33.0 µM 7% | [10]; [17] -4% | [10]; [18] 54% | [11]; at 1.2 µM -6% | [11]; at 3.7 µM -1% | [11]; [17] 13% | [11]; at 11.0 µM 11% | [11]; at 33.0 µM 0% | [11]; [18] 44% | [11]; at 50.0 µM 40.4% | [12]; at 1.2 µM 8% | [12]; at 3.7 µM -2% | [12]; at 11.0 µM -4% | [12]; at 33.0 µM 0% | [13]; at 1.2 µM 2% | [13]; at 3.7 µM 0% | [13]; at 11.0 µM 0% | [13]; at 33.0 µM 6% | [14]; at 1.2 µM 3% | [14]; at 3.7 µM 2% | [14]; at 11.0 µM 1% | [14]; at 33.0 µM 8% | [15]; [17] -9% | [16]; at 1.2 µM -8% | [16]; at 3.7 µM -3% | [16]; at 11.0 µM 3% | [16]; at 33.0 µM 18%
active: [1]; at 100.0 µM 99% | [4]; at 100.0 µM 99% | [5]; at 100.0 µM 99% | [6]; at 100.0 µM 99% | [7]; at 100.0 µM 99% | [8]; at 50.0 µM 97.8% | [9]; at 100.0 µM 99% | [10]; at 50.0 µM 70.5% | [11]; at 100.0 µM 99% | [12]; at 100.0 µM 99% | [13]; at 100.0 µM 99% | [14]; at 100.0 µM 99% | [15]; [18] 75% | [15]; at 50.0 µM 95.8% | [16]; at 100.0 µM 99%
